From ChEMBL document CHEMBL3433997, “St. Jude Leishmania screening dataset” (2016)

These compounds were tested against Glucose transporter (Leishmania mexicana) (UniProt O61059) (assay: ST_JUDE_LEISH: Cytotoxicity at 2uM final concentration against transgenic Leishmania Mexicana promastigotes LmGT2 that are glucose transport deficient and complemented with the L. Mexicana glucose transporter 2. Activity is measured by DNA content using SYBR green in vitro).
Type: functional

| Structure (SMILES) | inhibition |
| --- | --- |
| COc1cc(NCC2(CNCc3cn(Cc4ccccc4)c4ccccc34)CCCCC2)nc2ccccc12 | -0.38% |
| CO/C(=C\C=C\c1cc2cc(Cl)c(Cl)cc2[nH]1)C(=O)NCCCN1CCCC[C@@H]1C | -0.72% |
| COc1ccc(NC(=O)Nc2cccc(-c3cccc(-c4nc5cc(F)ccc5[nH]4)c3)c2)cc1 | 0.62% |
| CCCc1cc(Cc2cnc(N)nc2N)cc2c1OC(C)C2C (stereo not given) | 5.24% |
| CN1CCC(C(=O)Nc2ccc(-c3ccc(-c4nc5ccccc5[nH]4)cc3)cc2)CC1 | 0.83% |
| COc1ccc(CN2CCC(Oc3cccc(NC(=O)c4ccc(C(F)(F)F)cc4)c3)CC2)cc1 | 3.45% |
| O=C(Nc1ccc(OC2CCN(Cc3ccc(F)cc3)C2)c(Cl)c1)c1cccs1 (stereo not given) | 0.55% |
| CC(C)OC(=O)c1ccccc1S(N)(=O)=O | 7.97% |
| c1cncc(Oc2ccc(Nc3ccnc4cc(-c5cccc(CNCCN6CCOCC6)c5)ccc34)cc2)c1 | 1.1% |
| Cc1cnccc1/C=C/c1cccc(OCCCN2CCc3ccc(S(C)(=O)=O)cc3CC2)c1 | 2.19% |
| Cc1cc(Nc2nc(Nc3cccc(Cl)c3)nc3ccccc23)n[nH]1 | 9.22% |
| COc1cc(Nc2nccc(N3CCC(NC(=O)c4cccc(NC(C)=O)c4)C3)n2)cc(OC)c1OC (stereo not given) | -0.85% |
| CCCCN1CC[C@@H](CCC(O)c2cc(OCCC)nc3ccc(OC)cc23)[C@@H](CC)C1 (stereo not given in full) | -1.52% |
| COc1ccccc1-c1ccc(CNC(=O)C(CN2CCN(C)CC2)c2ccccc2)cc1 (stereo not given) | 2.44% |
| O=C(/C=C/c1ccc(Cl)c(Cl)c1)NCCCCCN1CCCC(CNC(=O)c2sc3ccccc3c2Cl)C1 (stereo not given) | 1.79% |
| Cc1ccnc(NC(c2ccc(Cl)c([N+](=O)[O-])c2)c2ccc3cccnc3c2O)c1 (stereo not given) | -1.39% |
| O=c1cc(NCCCNCc2cccc(Oc3ccccc3)c2)[nH]c2ccccc12 | 3.25% |
| Cc1cc(-c2nc3ccc(N4CCN(C)CC4)cc3[nH]2)nn1Cc1cc(Cl)ccc1OCC(C)C | 0.44% |
| O=C1CCCN1CCCNCc1cccc(-c2cccc(-c3nc4cc(C(F)(F)F)ccc4[nH]3)c2)c1 | 4.37% |
| CNC(=O)c1ccccc1Nc1nc(Nc2ccc(C(=O)O)cc2)ncc1Cl | 1.39% |

| Structure (SMILES) | inhibition |
| --- | --- |
| Cc1ccc(N2C(=O)C3C(C2=O)C2(c4ccccc4)C(=O)C3(c3ccccc3)C(c3ccccc3)=C2c2ccccc2)cc1 (stereo not given) | -1.83% |
| NC(=O)c1cccc(C(=O)Nc2cccc(-c3csc(-c4nc5ccccc5[nH]4)c3)c2)c1 | 2.09% |
| NCCCNc1nc(Nc2ccc(C(F)(F)F)cc2F)c2c(=O)[nH]ccc2n1 | 0.74% |
| O=C(CCCCCNC(=O)c1ccc(O)c(-c2ccc(Cl)c(Cl)c2)c1)NCCN1CCOCC1 | 2.65% |
| CCCc1ccccc1OCC(O)CN(C1CCCC1)C1CCCC1 (stereo not given) | 5.96% |
| FC(F)(F)c1cccc(Nc2nc3nonc3nc2NC2C3CC4CC(C3)CC2C4)c1 (stereo not given) | 0.47% |
| COc1cc(-c2cnc(N)c(-c3nc4ccccc4[nH]3)c2)cc(OC)c1OC | 1.47% |
| CCOC(=O)c1cnc2c(C(F)(F)F)cccc2c1Nc1ccc(O)cc1 | 9.59% |
| CNC(=O)c1c(NC(=O)c2cccs2)sc2c1CCCC2 | 1.44% |
| Cc1ccc2[nH]c(NC#N)nc2c1 | 0.78% |
| O=C(NCCCCCN1CCC(c2c[nH]c3ccccc23)CC1)c1ccc(-c2ccccc2)nc1 | 2.97% |
| CCN1CCc2c1cc(C(=O)N[C@@H](Cc1ccccc1)[C@H](O)CNC(C)(C)c1cccc(C(F)(F)F)c1)cc2N1CCCCS1(=O)=O | 2.66% |
| CC(C)Sc1nc2c(c(=O)n1CCc1ccccc1)C1(CCCCC1)Cc1ccccc1-2 | -0.83% |
| CCOc1ccc(Cc2c(C)nc3nc(N)nc(N)c3c2C)cc1 | 26% |
| CC(C)NCc1ccc(-c2ccc(NC(=O)c3ccc(C#N)cc3)cc2)cc1 | 4.89% |
| CCCCCCCN1CCC(CCNc2ccnc3ccc(OC)cc23)CC1 | 0.79% |
| COC(=O)c1ccc(CC(C)NCC(O)c2ccc(C(O)CNC(C)Cc3ccc(C(=O)OC)cc3)cc2)cc1 (stereo not given) | 0.96% |
| CC(=O)Nc1ccc(C(=O)Nc2cccc(-c3ccc(-c4nc5cc(C(F)(F)F)ccc5[nH]4)cc3)c2)cn1 | 3.05% |
| Cc1[nH]c(C)c(-c2ccc(-c3ccccc3)nc2)c(=O)c1Br | 0.2% |
| CCN(CC)/C(=N/C(=N)NCc1cccc(Cl)c1)NCCCCCCN/C(=N\C(=N)NCc1cccc(Cl)c1)N(CC)CC | 2.27% |
